Reference: patent US20210230599, “STEM-LOOP COMPOSITIONS AND METHODS FOR INHIBITING INTERLEUKIN-8” (VITRISA THERAPEUTICS, INC., published 2021)

target: Interleukin-8 (IL8, CXCL8), C-terminal His-tagged (Homo sapiens, UniProt P10145 SEQ:1-72); experiment: competition; competition TR-FRET; G18U; settings: tags: C-terminal 6xHis (Sino Biological); ssRNA; 2'-F G, 2'-OMe A/C/U, 5' C6NH2, 3' idT
Experimental: To better understand the sequence requirements and to confirm the stem structures of members of the Aptamer 3 family as determined from sequence covariation analysis from both the primary and secondary (degenerate) selections, a series of variants which included mutations and deletions to the predicted stems were synthesized and screened (Table 24). Activity of each of these variants were tested using a time resolved competition TR-FRET assay in which the labeled parent Aptamer 3 was competed with increasing concentrations of unlabeled variants for binding to IL8 (FIG. 14). Briefly, 2-fold dilutions of thermally equilibrated aptamers were made in TR-FRET Buffer (50 mM MOPS, pH 7.4, 125 mM NaCl, 5 mM KCl, 50 μM CHAPS, 0.1 mg/mL BSA, 1 mM CaCl₂, and 1 mM MgCl₂). 5 μL of aptamer or control solution was added to 5 μl mix of 10 nM C-terminal His-tagged-IL8, 60 nM ALEXA FLUOR® 647-labeled Aptamer, and 5 nM anti-His-Eu (Perkin Elmer) in a black wall low volume 384 well plate (Greiner). For control, 5 μl of 1000-fold excess of unlabeled parent aptamer or 5 μl TR-FRET buffer alone was added to the mix of ALEXA FLUOR® 647-labeled aptamer, His-IL8, and anti-His-Eu. The plate was covered with a plate seal and subsequently incubated in the dark for 1 hour at room temperature. The plate was read on a Biotek CYTATION™ 5 plate reader. […]

Sequence	binding signal
UGAUGACGGUAGAUUACUGGUAGAGUGACCGCAUCU	> 10 fold worse than Aptamer 3
